Assay results published in the supplement of paper PMC3334620.
Whole data set: some 33,000 sequences, median “E-score (-0.5 to 0.5)” near -0.016, cut for the highest 2% near 0.31. The sample holds the highest values, similar sequences and a random draw of the others, so the mix is not that of the screen.

Molecular target: Cst6 (UniProt P40535)
Experiment: PBM E-score (8-mer binding enrichment) (E-score (-0.5 to 0.5)); higher = stronger / more preferred TF binding
Conditions: protein concentration: 200 nM; construct: GST-DNA-binding domain
Summary of the method: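 Full-length yeast transcription factors or their DNA-binding domains, GST-tagged and expressed with PURExpress, were applied at about 100-200 nM to universal all-10-mer Agilent arrays. These arrays had been made double-stranded by primer extension on fresh or once-stripped slides. Detection used fluorescent anti-GST, normalisation used masliner, and E-scores for ungapped eight-base words pooled with reverse complements came from the Universal PBM Analysis Suite.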

Sequence of UniProt P40535 (P40535 whole entry): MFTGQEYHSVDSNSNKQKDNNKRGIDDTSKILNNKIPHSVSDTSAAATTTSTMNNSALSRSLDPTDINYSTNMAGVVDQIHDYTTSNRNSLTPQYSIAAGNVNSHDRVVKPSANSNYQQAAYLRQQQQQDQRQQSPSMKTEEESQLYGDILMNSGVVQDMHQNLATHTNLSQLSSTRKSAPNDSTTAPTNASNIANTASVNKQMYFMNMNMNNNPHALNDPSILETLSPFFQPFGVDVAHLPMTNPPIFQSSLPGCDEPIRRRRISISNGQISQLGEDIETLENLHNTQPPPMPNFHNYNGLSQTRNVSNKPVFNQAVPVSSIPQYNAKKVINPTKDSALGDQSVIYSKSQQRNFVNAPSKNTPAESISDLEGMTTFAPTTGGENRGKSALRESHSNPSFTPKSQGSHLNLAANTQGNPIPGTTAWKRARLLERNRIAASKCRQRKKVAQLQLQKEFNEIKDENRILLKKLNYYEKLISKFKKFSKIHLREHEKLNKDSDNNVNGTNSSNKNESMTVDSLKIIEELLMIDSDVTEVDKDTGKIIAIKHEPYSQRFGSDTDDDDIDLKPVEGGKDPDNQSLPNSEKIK

Compared with AAAATCGG, GCGCAGCC is lower in “PBM E-score” value: -0.00802 for the first, -0.38 for the second.

First: ATTAAATA
Second: ATTGAAAA
The “PBM E-score” value of the first is lower: 0.267 for the first, 0.31 for the second.

Going from TTAAAAAA to ATAAAAAA, the “PBM E-score” value falls from 0.306 to 0.234.

Compared with CTTGAAAA, ATTGAAAC is lower in “PBM E-score” value: 0.216 for the first, 0.194 for the second.

Going from TTTAAAAA to CTAAAAAA, the “PBM E-score” value rises from 0.0985 to 0.273.

First: ATAAAAAG
Second: ATTAAATC
The “PBM E-score” value of the first is higher: 0.307 for the first, 0.212 for the second.

Going from ATTAAATG to ATAAAAGG, the “PBM E-score” value falls from 0.315 to 0.0584.

Compared with CAGGTTAG, CCGCTTGA is higher in “PBM E-score” value: -0.116 for the first, 0.0541 for the second.

First: ATCTGCTG
Second: GAAGCTGC
The “PBM E-score” value of the first is higher: 0.0566 for the first, -0.117 for the second.

Going from ACTTAGCA to ATTCCGCG, the “PBM E-score” value rises from -0.0634 to 0.129.

Going from ATTAAAAC to ATTAAAAG, the “PBM E-score” value falls from 0.213 to 0.173.

Compared with ATTAAAAA, ACTACACA is lower in “PBM E-score” value: 0.323 for the first, 0.17 for the second.

Compared with CGTTAGAA, CTGATGCA is lower in “PBM E-score” value: 0.101 for the first, 0.0731 for the second.

First: GAGATGCA
Second: ATGATGCA
The “PBM E-score” value of the first is lower: -0.071 for the first, 0.362 for the second.

Going from ATGATGCC to ATGATGCG, the “PBM E-score” value falls from 0.347 to 0.296.

First: AGGATGCC
Second: ACGATGCA
The “PBM E-score” value of the first is higher: 0.0165 for the first, -0.00326 for the second.

Compared with CTGATGCC, GTGATGCA is higher in “PBM E-score” value: 0.113 for the first, 0.383 for the second.

Going from CCGGATCG to ACTTTTCA, the “PBM E-score” value rises from -0.134 to 0.133.

First: CTTCCCAC
Second: GACTCGCC
The “PBM E-score” value of the first is higher: 0.0313 for the first, -0.223 for the second.

Going from CCGGGTTA to CAAAAGAA, the “PBM E-score” value rises from -0.281 to 0.239.

Compared with AAGCTCAC, AACAATCA is higher in “PBM E-score” value: -0.167 for the first, 0.287 for the second.

First: CACCCCGG
Second: ACTTCGTA
The “PBM E-score” value of the first is lower: -0.19 for the first, -0.0634 for the second.

Going from TCGTAACA to CCGTAACG, the “PBM E-score” value falls from 0.129 to -0.0115.

Compared with CCGTAACC, ACGTAACC is higher in “PBM E-score” value: -0.0836 for the first, 0.414 for the second.

Going from ACGTAACG to AGGTAACT, the “PBM E-score” value falls from 0.39 to 0.106.

Compared with GCGTAACC, ACGTAACT is higher in “PBM E-score” value: 0.14 for the first, 0.413 for the second.

First: GCGTAACA
Second: AAGTAACT
The “PBM E-score” value of the first is lower: 0.195 for the first, 0.204 for the second.

Compared with ACGTAACA, AAGTAACG is lower in “PBM E-score” value: 0.386 for the first, 0.0219 for the second.

Compared with ATGAGACG, ACCTAGGG is lower in “PBM E-score” value: -0.0685 for the first, -0.159 for the second.

First: ACCCATGG
Second: CTCCTTTA
The “PBM E-score” value of the first is higher: -0.144 for the first, -0.251 for the second.

Compared with CTACCGTA, ATCAAATA is higher in “PBM E-score” value: 0.0736 for the first, 0.0992 for the second.

Going from CTCGGTTA to GTGTCAGA, the “PBM E-score” value falls from 0.0295 to -0.0004.

First: GCGTCAGA
Second: GCGTCAGC
The “PBM E-score” value of the first is higher: 0.313 for the first, 0.15 for the second.

Compared with ACGTCAGG, ATGTCAGG is lower in “PBM E-score” value: 0.413 for the first, 0.176 for the second.

Going from GGGTCAGA to TCGTCAGA, the “PBM E-score” value rises from -0.219 to 0.124.

Compared with ACGTCAGA, CCGTCAGC is lower in “PBM E-score” value: 0.464 for the first, 0.0302 for the second.

Going from CCGTCAGA to ACGTCAGC, the “PBM E-score” value rises from -0.0924 to 0.482.

Compared with CCGTCAGG, ACCGACGG is higher in “PBM E-score” value: -0.107 for the first, -0.0433 for the second.

Compared with CTTCCCGA, AGTCGCAG is lower in “PBM E-score” value: -0.0284 for the first, -0.192 for the second.

First: ACTCTTGA
Second: CCTTGCAA
The “PBM E-score” value of the first is higher: -0.103 for the first, -0.186 for the second.

Compared with ACTCCGCG, CGGCATAA is higher in “PBM E-score” value: -0.0486 for the first, 0.135 for the second.

Compared with AACTCGAG, ACCTTTGA is lower in “PBM E-score” value: -0.0652 for the first, -0.156 for the second.

First: CCTCCTAG
Second: AAGCACGT
The “PBM E-score” value of the first is lower: -0.121 for the first, 0.0741 for the second.

First: GAGCAGGA
Second: GGAAACCC
The “PBM E-score” value of the first is lower: -0.154 for the first, -0.147 for the second.

Going from ACCTCAGT to AAGTCAGT, the “PBM E-score” value rises from 0.013 to 0.0407.

First: ACGTCAGT
Second: GACACGCC
The “PBM E-score” value of the first is higher: 0.472 for the first, 0.0155 for the second.

Compared with CTGGACTA, GGTACGTA is higher in “PBM E-score” value: -0.267 for the first, 0.136 for the second.

Compared with CGTACGTC, AGTACGTA is lower in “PBM E-score” value: 0.31 for the first, 0.267 for the second.

First: AGTACGTC
Second: CGTACGCC
The “PBM E-score” value of the first is higher: 0.205 for the first, 0.111 for the second.

Compared with CGTACGTA, CGTAAACA is lower in “PBM E-score” value: 0.306 for the first, 0.262 for the second.

First: TATACCGA
Second: GGTGATGA
The “PBM E-score” value of the first is lower: 0.00086 for the first, 0.362 for the second.

Compared with TATGATCA, TATGATGA is higher in “PBM E-score” value: 0.207 for the first, 0.337 for the second.

Compared with TATGATAA, GATGATCA is lower in “PBM E-score” value: 0.251 for the first, 0.171 for the second.

Compared with GCTGATGA, CATGATGG is lower in “PBM E-score” value: 0.278 for the first, -0.0379 for the second.

First: CATGATGC
Second: GGTGATTA
The “PBM E-score” value of the first is higher: 0.28 for the first, 0.206 for the second.

First: GATGATGA
Second: CGTGATGA
The “PBM E-score” value of the first is higher: 0.319 for the first, 0.297 for the second.

Compared with CATGATGA, CACGCTAC is lower in “PBM E-score” value: 0.342 for the first, -0.134 for the second.

Compared with ACTACCGC, CTCTCAAG is lower in “PBM E-score” value: -0.0306 for the first, -0.14 for the second.

First: GCCAACGC
Second: CGAACTAG
The “PBM E-score” value of the first is lower: -0.0319 for the first, 0.0382 for the second.

First: CGCAATTA
Second: CCCAAAAC
The “PBM E-score” value of the first is higher: 0.18 for the first, 0.105 for the second.

Compared with CCTGGGGA, CCTGCACA is higher in “PBM E-score” value: -0.402 for the first, -0.179 for the second.

Going from ACACTACT to CCTTCCGA, the “PBM E-score” value falls from 0.0264 to -0.149.

First: AGCTACTC
Second: ATTGATGA
The “PBM E-score” value of the first is lower: -0.274 for the first, 0.296 for the second.

First: CTTGATGA
Second: GTTGATGA
The “PBM E-score” value of the first is lower: 0.24 for the first, 0.309 for the second.

Compared with ACGAGGAT, ATGTCAAA is higher in “PBM E-score” value: -0.0239 for the first, 0.237 for the second.

Compared with ATGTCACG, CTGTCACC is lower in “PBM E-score” value: 0.396 for the first, 0.0496 for the second.

Going from ATGTCAAC to ATGTCACA, the “PBM E-score” value rises from 0.251 to 0.375.

Going from GTGTCACA to ATGTCACC, the “PBM E-score” value rises from 0.229 to 0.465.

Going from CTGTCACA to ATGTCAGA, the “PBM E-score” value rises from 0.0581 to 0.221.

Going from AGGGCTAG to ATCTCTCG, the “PBM E-score” value rises from -0.242 to -0.0585.

Compared with GGGAAAAC, AGAGGTTC is lower in “PBM E-score” value: -0.0343 for the first, -0.11 for the second.

First: AAAGCGCT
Second: GCCGCACC
The “PBM E-score” value of the first is lower: 0.183 for the first, 0.226 for the second.

Going from ATAGAAGG to GTAATATA, the “PBM E-score” value rises from -0.208 to 0.354.

Going from GTATAATA to ATAATATA, the “PBM E-score” value rises from 0.288 to 0.358.

Compared with GTAATAGA, ATATAATA is higher in “PBM E-score” value: 0.0316 for the first, 0.31 for the second.

Going from ACATAATC to CTATAATA, the “PBM E-score” value falls from 0.267 to 0.0135.

Going from ATAATATG to ACATAATA, the “PBM E-score” value rises from 0.273 to 0.345.

Going from GCATAATA to ATAATATC, the “PBM E-score” value falls from 0.227 to 0.219.

Going from CTAATATA to TTCACAAA, the “PBM E-score” value falls from 0.302 to 0.0753.

First: ATCGCGTG
Second: CGGGCGAC
The “PBM E-score” value of the first is higher: 0.0786 for the first, -0.319 for the second.

Compared with GGAGGCCA, AAAAGGTA is higher in “PBM E-score” value: -0.314 for the first, -0.0898 for the second.

Going from AATTACCG to ATTCGATC, the “PBM E-score” value falls from 0.196 to 0.153.

Compared with GTTGTTCA, ATGAGCCG is lower in “PBM E-score” value: 0.0498 for the first, 0.0382 for the second.

Going from ATACGGCA to GTACGGCA, the “PBM E-score” value falls from 0.394 to 0.249.

Going from ATACGGTG to CTACGGCA, the “PBM E-score” value rises from 0.104 to 0.283.

Compared with ATACGGCC, ATACGGCG is higher in “PBM E-score” value: 0.138 for the first, 0.36 for the second.

Going from AGAAAAGG to CAGACTTA, the “PBM E-score” value falls from 0.0591 to -0.094.

With CATAAGCA the “PBM E-score” value was -0.0945.
